Test results published in PubChem BioAssay (NCI).
About 83,000 compounds went through this panel and 20% of them were active in at least one assay; those are over-represented in the sample as a whole.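 96-well plates, one dose, 48 hours. Percent growth reported; active if below 10.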 A number with no mark means an inactive call. The source made the active and inactive calls.

What was measured:
Test in all cases: NCI-60 one-dose screen, 48 h (100 = growth as untreated, 0 = no growth, -100 = all killed)
Conditions in all cases: 10 µM
NCI-H23 lung = test system: NCI-H23 lung
NCI-H226 lung = test system: NCI-H226 lung
NCI-H322M lung = test system: NCI-H322M lung
HOP-62 NSCLC = test system: HOP-62 NSCLC
NCI-H460 lung = test system: NCI-H460 lung
NCI-H522 lung = test system: NCI-H522 lung
A549/ATCC NSCLC = test system: A549/ATCC NSCLC
786-0 renal = test system: 786-0 renal
COLO 205 colon = test system: COLO 205 colon
DU-145 prostate = test system: DU-145 prostate
K-562 leukemia = test system: K-562 leukemia
MDA-MB-231 breast = test system: MDA-MB-231 breast
RXF 393 renal = test system: RXF 393 renal
SF-268 CNS = test system: SF-268 CNS
SF-295 CNS = test system: SF-295 CNS
SF-539 CNS = test system: SF-539 CNS
UACC-257 melanoma = test system: UACC-257 melanoma
M14 melanoma = test system: M14 melanoma
HCT-15 colon = test system: HCT-15 colon
MALME-3M melanoma = test system: MALME-3M melanoma

| SMILES | growth (NCI-H23 lung) | growth (NCI-H226 lung) | growth (NCI-H322M lung) | growth (HOP-62 NSCLC) | growth (NCI-H460 lung) | growth (NCI-H522 lung) | growth (A549/ATCC NSCLC) | growth (786-0 renal) | growth (COLO 205 colon) | growth (DU-145 prostate) | growth (K-562 leukemia) | growth (MDA-MB-231 breast) | growth (RXF 393 renal) | growth (SF-268 CNS) | growth (SF-295 CNS) | growth (SF-539 CNS) | growth (UACC-257 melanoma) | growth (M14 melanoma) | growth (HCT-15 colon) | growth (MALME-3M melanoma) |
| --- | --- | --- | --- | --- | --- | --- | --- | --- | --- | --- | --- | --- | --- | --- | --- | --- | --- | --- | --- | --- |
| Nc1ccc2cc(S(=O)(=O)O)cc(O)c2c1N=Nc1ccc(F)cc1 | 94.6% | 107% | 104% | 109% | 115% | 100% | 109% | 100% | 111% | 118% | 119% | 112% | 119% | 114% | 110% | 95.9% | 106% | 100% | 105% |  |
| Clc1ccc(/C=C2\CCCC3=C2N=C2SC=NN2C3c2ccc(Cl)cc2)cc1 (stereo not given) | 94.8% | 107% | 96.2% | 112% | 97.2% | 106% | 88.6% | 103% | 113% | 98.3% | 102% | 104% | 105% | 99.2% | 105% | 106% | 97.1% | 94.9% | 87.3% |  |
| CCN(CC)CCOc1nc2cc(OC)c(OC)cc2c2c1-c1ccc(OC)cc1C2=O | 77.3% | 74.3% | 83.9% | 60.9% | 25.6% | 73.9% | 66.1% | 87.8% | 72.7% | 64.1% | 69.6% | 92.4% | 86.2% | 44.3% | 29.6% | 81.9% | 101% | 85.9% | 81.4% |  |
| CCCCCC(=O)c1ccc(OCCCN2CCN(C(=O)OCC)CC2)cc1 | 81.2% | 73% | 119% | 108% | 99.1% | 101% | 94.8% | 97.5% | 96.3% | 107% | 66.4% | 99.5% | 102% | 108% | 81.8% | 104% | 95.6% | 103% | 85.1% |  |
| NC1=NC(=O)C(c2ccccc2)(c2ccccc2)S1 | 106% | 103% | 111% | 98.1% | 113% | 102% | 104% | 102% | 117% | 114% | 90.8% | 104% | 109% | 113% | 112% | 111% | 110% | 107% | 101% |  |
| CCn1cc(C(=O)O)c(=O)c2cnc(N3CCCC3)nc21 | 105% | 94.5% | 97.3% | 108% | 110% | 101% | 96.1% | 92.6% | 111% | 119% |  | 106% |  | 116% | 94.7% | 100% | 97.2% | 96.9% | 111% | 92.8% |
| COc1ccc(C2CC(c3ccc(N(C)C)cc3)=NN2c2ccc(S(N)(=O)=O)cc2)cc1 (stereo not given) | 53.6% | 52.4% | 83.1% | 78.2% | 29.2% | 40.9% | 26.1% | 64.3% | 55.4% | 78.4% |  | 67.7% | 63.2% | 59.6% | 35.2% | 114% | 73.7% | 69.2% | 43% | 83% |
| C[N+](C)(C)c1ncnc2nc[nH]c12 | 93.8% | 99.1% | 67% | 98% | 104% | 97.1% | 108% | 89.8% | 104% | 116% | 73.3% | 111% |  | 102% | 87.8% | 97.6% | 91.5% | 93.8% | 94.2% |  |
| CN(C)CCOc1nc2ccccc2c2c1-c1ccc(Cl)cc1C2=O | -43.9% (active) | 3.47% (active) | -34% (active) | -20.4% (active) | -20.7% (active) | -65.5% (active) | -28.4% (active) | 12.7% | -76.1% (active) | -14.2% (active) | -29.9% (active) | 14.8% | -35.6% (active) | -25.3% (active) | -27.9% (active) | -1.7% (active) | -68% (active) | -83.4% (active) | 5.59% (active) |  |
| O=c1c2ccccc2nc(SCCN2CCCCC2)n1CCc1ccccc1 | 77.5% | 101% | 97.6% | 89% | 105% | 89.2% | 87.9% | 86.7% | 74.7% | 101% |  | 66.5% |  | 101% | 87.5% | 90.2% | 95.9% | 103% | 80.7% |  |
| COc1cc(NC(=O)CSc2nc3ccccc3c(=O)n2CCc2ccccc2)cc(OC)c1OC | 26.6% | -0.963% (active) | 27.7% | 9.57% (active) | -30.2% (active) | -23.9% (active) | 24.9% | -80.1% (active) | 29.9% | 45.9% |  | -17% (active) |  | 13.9% | 51.6% | -50% (active) | 39.2% | 41.9% | 89% |  |
| CCc1ccc2c(c1)N(CCO)C1=C(C(=O)OC1)C2c1ccccc1 (stereo not given) | 101% | 102% | 115% | 81.6% | 109% | 4.79% (active) | 104% | 97.1% | 109% | 115% | 49.1% | 103% | 94.3% | 106% | 86% | 103% |  | 78.9% | 71.6% |  |
| Cc1cs/c(=N\NC(=O)c2cc(-c3cc4ccccc4o3)nn2-c2ccccc2)n1-c1ccccc1 | 85.9% | 91.3% | 93.5% | 97.9% | 97.1% | 86.4% | 88.4% | 91.4% | 98.3% |  | 94.2% | 84% |  | 92.5% | 85% | 106% |  | 95.8% | 96.6% | 99.5% |
| COc1ccc2c(c1)N(CCO)C1=C(C(=O)OC1)C2c1cc(OC)c(OC)c(OC)c1 (stereo not given) | 17.4% | 2.05% (active) | 17% | 25.6% | 0.781% (active) | -36.1% (active) | 13.1% | 25.3% | -65.4% (active) | -30.8% (active) | 15% | -24.4% (active) | 55.5% | 23.9% | -20.6% (active) | -6.38% (active) | 47.4% | 11.2% | 5.29% (active) |  |
| COc1cc2c(cc1OCCCCCCN1CCN(CC(=O)Nc3ccc(Cl)cc3C(=O)c3ccccc3Cl)CC1)N=CC1CCCN1C2=O (stereo not given) | -56.1% (active) | -82% (active) | -97.8% (active) | -77.9% (active) | -30.5% (active) | -69% (active) | -93% (active) | -85.4% (active) | -60.1% (active) |  | -62.3% (active) | -100% (active) |  | -61% (active) | -94.9% (active) | -95.2% (active) |  | -67.4% (active) | -100% (active) | -92.3% (active) |
| Nc1ccn(C2CC(O)C(CO)O2)c(=O)n1 (stereo not given) | 105% | 99.1% | 223% | 98.8% | 102% | 109% | 108% | 100% | 108% | 120% | 99.5% | 115% |  | 110% | 116% | 98.3% | 113% | 106% | 102% |  |
| CO/N=C(/C(=O)NC1C(=O)N2C(C(=O)O)=C(COC(N)=O)CSC12)c1ccco1 (stereo not given) | 107% | 109% | 100% | 112% | 118% | 99.4% | 101% | 96% | 114% | 127% |  | 107% |  | 124% | 105% | 100% | 104% | 102% | 104% | 94.3% |
